# Compound activity (PubChem BioAssay)
# TIM10 inh – growth inhibitors of isogenic TIM10 control yeast, primary screen, counter-screen for tim10-1 yeast inhibitor project, luminescence, uHTS; S. cerevisiae TIM10 strain growth, BacTiter-Glo luminescence, 24 h; inhibition, % at 10 µM; 330,000 tested, 1.4% active;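 active means inhibition of 40% or more at the single tested concentration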;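 further: wild-type TIM10 isogenic control strain grown at permissive 25 °C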
# SKKanGAS inh – S. pyogenes SKKanGAS growth inhibitors in kanamycin, primary screen, streptokinase expression inhibitor project, SKKanGAS strain, BacTiter-Glo luminescence; 6 h; inhibition, % at 7.5 µM; 300,000 tested, 1.3% active; AID 1662, 2009;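 active means mean replicate score, as percent of positive control median, at least 50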;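 further: strain carries kanamycin resistance gene driven by streptokinase promoter and grows in 40 µg/ml kanamycin; loss of luminescence reflects streptokinase promoter inhibition or plain growth inhibition; 0% = median of DMSO wells and 100% = positive control at its reference dose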
# tim10-1 inh – growth inhibitors of tim10-1 mutant yeast, primary screen, luminescence, uHTS | S. cerevisiae tim10-1 ts strain growth, BacTiter-Glo, 24 h | inhibition, % at 20 µM | 330,000 tested, 2.2% active;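 active means inhibition of at least 40%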;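 further: mutant grown at 25 °C; 0% = DMSO wells with yeast and 100% = wells holding no yeast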
# tim23-1 inh – growth inhibitors of tim23-1 mutant yeast, primary screen, luminescence, uHTS; S. cerevisiae tim23-1 growth, BacTiter-Glo luminescence, 24 h; inhibition, % at 20 µM; 330,000 tested, 1.3% active; AID 463212, 2010;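 active means growth inhibition of the mutant yeast at or above 50%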;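 further: temperature-sensitive mutant grown at 25 °C; plate controls were DMSO-treated mutant yeast for no effect and medium wells lacking yeast for full effect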
# NALP3 yeast inh – NALP3 inflammasome inhibitors in reconstituted yeast, primary screen, luminescence, uHTS. Yeast reconstituted NLRP3/ASC/caspase-1, beta-gal luminescence, 24 h. inhibition, % at 10 µM. AID 2825, 2010. 330,000 tested, 0.39% active;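 active means inhibition of 50% or more; inactive means inhibition below 50%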;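 further: plate controls were induced DMSO wells for no effect and uninduced yeast grown without galactose for full effect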
# NALP1 yeast inh – NALP1 inflammasome inhibitors in reconstituted yeast, colorimetric, S. cerevisiae, triplicate retest | 280,000 tested, 0.61% active | AID 2071, 2009 | S. cerevisiae NALP1/ASC/caspase-1 growth, X-gal OD620, 72 h | inhibition, % at 10 µM; in the data active means inhibition mostly above about 24%, no sharp cut-off; inactive means mostly below about 32%
# tim10-1 conf – growth inhibitors of tim10-1 mutant yeast, confirmation, single concentration, luminescence, S. cerevisiae; shares compounds with tim10-1 inh; S. cerevisiae tim10-1 ts strain growth, BacTiter-Glo, 24 h; inhibition, % at 20 µM; 7,400 tested, 56% active;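 active means inhibition of yeast growth at or above a set limit in either of two repeat tests at 20 µM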;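 further: tim10-1 mutant grown at permissive 25 °C to find synthetic lethal compounds; 0% = DMSO yeast wells and 100% = medium wells without yeast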
# * = called active by the depositor; . = no result shown. Most compounds without a hit are left out; they make up all but 4.9% or so of the library.
SMILES,TIM10 inh,SKKanGAS inh,tim10-1 inh,tim23-1 inh,NALP3 yeast inh,NALP1 yeast inh,tim10-1 conf
CCO[C@H]1OC(C(=O)N2CCN(Cc3ccc4c(c3)OCO4)CC2)=C[C@@H](c2ccc(C(F)(F)F)cc2)[C@@H]1CCCO,12,7,25,26,15,-2,.
O=C(COC(=O)C1=COCCO1)Nc1ccc([N+](=O)[O-])cc1C(F)(F)F,2,.,-10,0,21,.,.
CC1CC(C)CN(S(=O)(=O)c2ccc(C(=O)Nc3nnc(-c4cccs4)o3)cc2)C1 (stereo not given),18,82*,42*,6,1,16,21
COc1cc(Cl)c(C)cc1NC(=O)CSc1ccc(NC(C)=O)cc1,9,-1,42*,29,19,28,29
Cn1c2ccccc2c(=O)c2cc(C#CC3(O)CCCCC3)ccc21,-7,22,44*,-3,-35,21,39*
Cc1ccc(-c2csc(N3CCN(c4cc5c(cc4Cl)nc(C)n5CCN4CCCCC4)CC3)n2)cc1,9,12,41*,47,19,8,11
Cc1c(Cl)cccc1NC(=S)NC(=O)c1cncc(Br)c1,-9,12,30,43,9,.,.
CNC(=O)COC(=O)c1ccc2c(c1)NC(=O)C1CCCN21 (stereo not given),-18,-2,3,4,8,8,.
Cc1nc(SCc2nc3ccc(Cl)cc3[nH]2)c2oc3ccccc3c2n1,-1,.,21,45,35,.,.
COc1cc(C(c2c(C)[nH][nH]c2=O)c2c(C)[nH][nH]c2=O)ccc1OC(C)C,35,10,40*,31,6,13,42*
CCc1c(C)sc(NC(=O)c2cc(C)on2)c1C#N,20,-5,22,28,35,15,.
Cc1nn(C)c(C)c1CS(=O)(=O)c1ccccc1,-2,-1,1,-2,4,5,.
O=C(NC1CCCCC1)c1ccc([N+](=O)[O-])o1,14,24,51*,42,5,21,36*
Cc1ccccc1NC(=S)NCCC(c1ccccc1)c1ccccc1,17,42,18,22,26,-3,.
CCN(CC)S(=O)(=O)c1ccc(N/N=C/c2ccc(O)cc2)nc1,25,-4,42*,20,-32,4,34*
Fc1ccc(-c2csc3ncnc(Nc4ccc(N5CCOCC5)cc4)c23)cc1,15,2,43*,38,15,4,37*
Nc1cccc(Nc2nc(OC(C(F)(F)F)C(F)(F)F)nc(OC(C(F)(F)F)C(F)(F)F)n2)c1,24,-6,43*,28,4,6,38*
COc1cccc2sc(N(CCCN(C)C)C(=O)c3ccc(S(=O)(=O)N4CCc5ccccc5C4)cc3)nc12,8,15,26,1,12,14,.
c1ccc(OCCSc2nc3ccccc3[nH]2)cc1,8,3,-9,49,34,8,.
O/N=C(\c1ccc(Cl)cc1Cl)c1ncc(C(F)(F)F)cc1Cl,39,51*,40,27,-18,-5,50*
CCSc1sccc1C1C(C#N)=C(N)N(c2cccnc2)C2=C1C(=O)CC(C)(C)C2 (stereo not given),3,1,31,21,-9,13,.
CCN(CC)S(=O)(=O)c1ccc2oc(C(=O)NCc3ccc(F)cc3)c(C)c2c1,32,.,44*,32,5,6,39*
O=C1C=C(c2ccc3[nH]ccc3c2)CCC1,2,1,24,27,26,.,.
CCOC(=O)CCNC(=O)N1CCC(CCOc2ccccc2)(C(=O)OCC)CC1,.,-3,.,.,.,.,.
Cc1ccc(NC(=O)COC(=O)c2ccc(NC(=O)CC#N)cc2)cc1S(=O)(=O)N1CCOCC1,7,.,-2,9,4,.,.
SMILES,TIM10 inh,SKKanGAS inh,tim10-1 inh,tim23-1 inh,NALP3 yeast inh,NALP1 yeast inh,tim10-1 conf
NS(=O)(=O)c1cc(C(=O)NCC2CCCCC2)ccc1Cl,-5,0,7,9,4,13,.
CCC(=O)Oc1ccc(-c2nc(-c3cccnc3)no2)cc1,38,56*,47*,44,12,6,46*
Cc1sc2ccc3sccc3c2[n+]1C,20,3,43*,25,17,5,46*
N#C/C(=C/c1ccc(N2CCCCCC2)o1)c1cccc(F)c1,34,-4,61*,39,28,21,57*
Cc1cc(=O)n2c3c(sc2n1)C(=O)N(Cc1ccccc1)C3=O,21,-1,40*,29,15,8,34*
O=[N+]([O-])c1ccc(Cl)c2cccnc12,-7,-2,8,5,13,0,.
O=C(N/N=C/c1ccc([N+](=O)[O-])s1)c1cccc(Br)c1,30,3,52*,39,26,9,26
COc1cc2c(cc1OC)C1=NC(=O)CN1C(SCc1ccccc1C)=N2,13,11,41*,24,8,12,24
Cc1nn(Cc2ccc(C(=O)Nc3ccccc3F)cc2)c(C)c1Cl,11,-3,41*,11,23,5,26
CC12CCC(C(=O)N3CCN(C(c4ccccc4)c4ccccc4)CC3)(OC1=O)C2(C)C (stereo not given),28,1,41*,34,9,-1,15
COc1ccccc1CNC(=O)c1ccc(-c2ccccc2C(F)(F)F)o1,0,-1,24,-5,15,38,.
COc1ccccc1N1CCN(CC(=O)Nc2ccc(Cl)c(C(F)(F)F)c2)CC1,27,4,42*,40,5,-151,29*
Cc1ccc(CS(=O)Cc2ccc(C(=O)NCc3ccccc3Br)o2)cc1 (stereo not given),-3,-10,9,10,9,19,.
COc1ccc(Cl)cc1NC(=O)C1CCCN(c2ncnc3c2nc2n3CCCCC2)C1 (stereo not given),24,14,56*,36,11,7,23
CCCN1C(=O)/C(=N\OCC(=O)Nc2ccc(C(C)C)cc2)c2ccccc21,14,-6,48*,39,9,42,38*
